Results from paper PMC5540273 (PLoS ONE, 2017).

How the values were obtained:
Settings in all cases: concentration: 1 μM, replicates: in singlicate; n = 1
[1] = system: PRKCH
[2] = system: PRKCI
[3] = system: PRKCQ
[4] = system: PRKD1
[5] = system: PRKD2
[6] = system: PRKD3
[7] = system: PRKG1
[8] = system: PRKG2
[9] = system: T1, PRKR
T1 construct: gene EIF2AK2

[10] = system: PRKX
[11] = system: PRP4
[12] = system: T2, PYK2
T2 construct: gene PTK2B

[13] = system: QSK
[14] = system: RAF1
[15] = system: RET
[16] = system: RIOK1
[17] = system: RIOK2
[18] = system: RIOK3
[19] = system: RIPK1
[20] = system: RIPK2
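Also: KINOMEscan kinase panel screen.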

Compound	%Inh [1] [%]	%Inh [2] [%]	%Inh [3] [%]	%Inh [4] [%]	%Inh [5] [%]	%Inh [6] [%]	%Inh [7] [%]	%Inh [8] [%]	%Inh [9] [%]	%Inh [10] [%]	%Inh [11] [%]	%Inh [12] [%]	%Inh [13] [%]	%Inh [14] [%]	%Inh [15] [%]	%Inh [16] [%]	%Inh [17] [%]	%Inh [18] [%]	%Inh [19] [%]	%Inh [20] [%]
COc1ccc(-c2coc3ccc(-c4nnc(C)o4)cc23)cc1	13	0	19	20	0	14	15	0	0	0	17	0	0	11	0	0	15	0	0	3
COc1ccc(Nc2nccc(NCCNC(=O)Nc3cc(C)ccc3C)n2)cc1 [GSK1379899]	41	22	0	0	0	11	18	0	0	5	6	0	0	3	16	35	0	24	4	0
COC(=O)c1cccc(NC(=O)NC2CCN(c3ccnc(Nc4ccc(F)cc4)n3)C2)c1 (stereo not drawn) [GSK1379725]	3	15	0	1	1	0	0	0	0	0	41	0	6	4	5	10	0	0	0	0
Nc1ncnc2occ(-c3ccc4c(c3)CCN4C(=O)Cc3cc(F)ccc3F)c12 [GSK2645446]	0	23	0	0	0	0	7	17	3	0	25	0	0	0	10	37	0	0	98.6	0
Cc1ccc(NC(=O)c2ccc(Cl)cc2)cc1-c1ccc(C(=O)Nc2ccncc2)cc1 [GSK1398467]	5	5	0	0	0	9	0	0	4	23	46	18	0	35	0	32	0	8	0	12
FC(F)(F)c1ccccc1-c1cc(-c2c[nH]nc2-c2ccccn2)ccn1 [GW679396]	11	32	0	12	5	100	18	0	0	0	5	24	0	0	11	13	0	10	12	20
COc1ccc(CSc2nnc(-c3ccc4nccn4c3)o2)cc1C(F)(F)F	0	13	30	0	5	1	3	16	0	34	4	0	11	4	23	15	32	17	5	0
CNCc1ccc2nc(NC(=O)c3ccc(C(C)(C)C)cc3)cn2c1	0	20	0	30	2	12	0	21	0	9	36	7	12	11	14	20	86	25	2	2
COc1ccc(Nc2nccc(-c3ccc(NC(=O)c4cc5cc(F)ccc5[nH]4)cc3)n2)cc1 [GSK1229496]	20	15	0	0	0	100	0	0	0	5	41	0	0	17	0	40	0	53	5	4
COC(=O)C(Cc1ccccc1)NC(=O)NC1CCN(c2ccnc(Nc3ccc(F)cc3)n2)C1 (stereo not drawn) [GSK1379714]	10	22	0	0	0	100	0	8	6	0	33	28	0	13	21	24	0	34	18	3
CCCCc1nn2ncccc2c1-c1ccnc(NC2CC2)n1 [GW684374]	0	8	0	0	0	16	0	0	10	4	26	0	0	2	0	39	13	24	0	2
CCn1c(-c2c(N)noc2C)nc2cnccc21 [SB-737856]	6	7	32	1	11	0	0	0	0	16	11	2	20	23	0	11	0	7	0	0
CC[C@@H]1CO[C@H](C(=O)Nc2ccccc2)CN1c1cc(-c2ccc3c(N)n[nH]c3c2)nc(NC)n1 [GSK2376236]	6	39	24	0	12	3	13	84	12	95	11	0	0	4	11	48	4	40	0	9
CS(=O)(=O)Cc1ccc(Nc2nccc(-c3c(-c4cccc(NC(=O)C5CCCCC5)c4)nn4ncccc34)n2)cc1 [GSK350559]	3	23	25	0	0	18	0	3	0	5	1	0	34	0	34	28	0	36	13	5
CNC(=O)c1ccc(C)c(-n2c(C)cc(OCc3ccc(F)cc3F)c(Br)c2=O)c1	0	99.7	7	0	1	0	78	95.6	0	0	0	0	0	0	0	0	0	0	0	0
O=C(Nc1n[nH]c2nc(-c3cccs3)c(Br)cc12)C1CC1 [SB-735297]	4	0	7	0	0	0	2	3	0	0	8	16	8	0	0	7	11	0	8	95.4
Cc1c(Cn2c3ccccc3n3c(=O)cc(N4CCOCC4)nc23)cccc1C(F)(F)F [GSK2306394]	22	9	10	0	10	27	28	0	25	30	0	0	0	0	0	35	12	0	4	0
COc1cccc(CNC(=O)NC2CCN(c3ccnc(Nc4ccc(F)cc4)n3)C2)c1 (stereo not drawn) [GSK1379723]	2	10	0	0	0	14	0	0	0	6	7	3	2	12	8	30	0	0	0	7
Cn1cncc1-c1cc2c(Nc3ccc(OCc4ccccc4)cc3)ncnc2cn1 [GW281179]	13	12	0	0	2	1	8	100	0	15	23	9	0	34	5	27	11	6	0	92.1
CNc1nc(-c2ccc3c(N)n[nH]c3c2)cc(N2C[C@@H](C(=O)Nc3ccccc3)CC[C@H]2C)n1 [GSK2298859]	0	10	0	0	20	0	18	32	0	97	11	0	18	4	4	57	0	38	1	0
Cc1cccc2c(-c3ccncn3)c(-c3ccc(F)cc3)nn12 [GW515532]	33	26	9	3	0	32	8	0	0	5	10	0	0	0	0	34	0	5	1	11

Compound	%Inh [1] [%]	%Inh [2] [%]	%Inh [3] [%]	%Inh [4] [%]	%Inh [5] [%]	%Inh [6] [%]	%Inh [7] [%]	%Inh [8] [%]	%Inh [9] [%]	%Inh [10] [%]	%Inh [11] [%]	%Inh [12] [%]	%Inh [13] [%]	%Inh [14] [%]	%Inh [15] [%]	%Inh [16] [%]	%Inh [17] [%]	%Inh [18] [%]	%Inh [19] [%]	%Inh [20] [%]
COc1ccc(CSc2nnc(-c3ccc4ncsc4c3)o2)cc1C(F)(F)F	0	0	10	17	7	11	0	0	3	0	20	0	0	7	0	10	13	22	0	0
CC(C)c1cc(-c2ccc3c(N)n[nH]c3c2)nc(N)n1 [GSK2250882]	0	10	6	0	0	0	24	14	6	25	4	28	4	0	0	86	14	82	0	0
Cc1cnc(N)c(/C=C/c2cncc(C(=O)NCCc3ccc(Cl)cc3Cl)c2)c1.Cl [GSK190937]	31	23	0	0	5	0	10	16	0	19	6	7	9	0	7	3	79	0	5	13
O=C1NC(=O)C(c2ccc(Cl)cc2)=C1Nc1ccc(O)cc1 [SB-340867]	0	0	0	0	19	0	0	1	0	0	8	18	0	46	0	0	0	0	0	0
Fc1ccc(-c2nc3n(c2-c2ccncc2)CCS3)cc1 [GI98581]	2	1	21	0	6	20	39	0	0	15	0	3	11	20	22	29	0	14	0	31
O=C(Nc1n[nH]c2cc(-c3ccsc3)ccc12)C1CC1 [SB-732932]	0	0	41	82	0	0	0	8	0	1	15	11	26	0	0	83	16	0	56	0
O=C1NC(=O)C(c2ccc(Cl)cc2)=C1Nc1cccc(Cl)c1 [SB-317651]	0	6	11	38	0	0	3	0	0	0	0	0	1	22	8	40	0	22	0	0
Cc1ccc(NC(=O)Nc2ccccc2)cc1-c1ccc(C(=O)Nc2ccncc2)cc1 [GSK1398471]	11	22	8	20	15	3	0	0	0	14	0	17	13	73	13	35	0	17	0	12
Cc1ccccc1-c1cc(-c2c[nH]nc2-c2ccccn2)ccn1 [GW680061]	2	8	2	0	0	100	0	0	0	5	27	0	0	15	0	20	19	0	0	2
COc1ccc(Nc2nccc(N3CCC(NC(=O)c4cc5ccccc5s4)C3)n2)cc1 (stereo not drawn) [GSK1379738]	0	15	7	0	12	100	0	0	0	12	57	0	0	11	14	24	0	36	28	0
COc1ccc(CSc2nnc(-c3ccc4c(c3)CCO4)o2)cc1	0	0	0	0	31	0	0	0	0	0	16	0	0	0	0	0	0	21	0	0
CSc1ccc(-c2nc3n(c2-c2ccncc2)CCC3)cc1 [SKF-105561]	0	37	0	27	4	0	0	0	0	0	1	0	31	0	0	0	0	5	0	74
O=c1cc(N2CCOCC2)nc2n(Cc3ccccc3F)ccn12 [GSK2297428]	18	1	0	0	0	0	0	0	0	0	7	0	0	0	0	38	42	28	0	2
O=C(Nc1n[nH]c2nc(-c3ccco3)c(Br)cc12)C1CCN(Cc2ccccc2)C1.O=C(O)[C@H](O)[C@@H](O)C(=O)O (stereo not drawn) [SB-742034]	14	34	4	14	0	18	0	2	5	0	0	6	26	15	2	0	7	0	0	0
COc1ccc(Nc2nccc(N3CCC(NC(=O)C(C)c4ccc(Cl)cc4)CC3)n2)cc1 (stereo not drawn) [GSK1379812]	6	0	0	0	16	0	2	17	0	8	18	0	0	60	38	24	0	31	22	10
COc1nccc(-c2c(-c3ccc(F)cc3)ncn2CCCN2CCOCC2)n1 [SB-282852]	0	23	0	21	6	0	10	24	10	0	24	0	0	11	0	46	0	10	0	0
Cn1cnc2c(N)ncnc21 [SKF-97623]	0	0	0	52	1	0	6	92.2	0	0	22	0	0	0	0	0	0	0	10	0
CC(=O)c1c(C)c2cnc(Nc3ccc(N4CCNCC4)cn3)nc2n(C2CCCC2)c1=O	0	5	0	0	0	0	9	0	0	0	0	0	0	0	0	0	0	0	0	0
COc1cccc(C2=C(Nc3cc(Cl)c(O)c(Cl)c3)C(=O)NC2=O)c1 [SB-390767]	0	12	0	0	0	100	0	0	0	12	15	0	5	6	16	28	0	0	0	17
NS(=O)(=O)c1cccc(N/C=C2\C(=O)Nc3ccc(S(=O)(=O)Cc4c(Cl)cccc4Cl)cc32)c1 [GSK398099]	0	6	0	0	0	17	0	100	0	12	19	19	11	15	0	19	0	19	0	12
Cc1ccc(-c2nc(Nc3ccncc3)c3ccccc3n2)s1 [GSK189015]	29	20	29	18	14	22	12	0	0	19	0	0	6	12	13	45	26	23	0	10
